Measurements reported in PubChem BioAssay (Tox21).
Several values for one entry are separate records, joined by “and”; a condition that tells them apart may be missing. Equal entries are not always repeated. Records with an inconclusive call do not appear. Some compounds were tested as several samples or in several runs, with calls that do not always agree. Activity calls are given as the source filed them. Unless noted, the call rests on the fitted dose curve; in most records, active means well fitted curve in the direction sought with a large enough effect in the repeat runs; inconclusive means weak or mixed curves; inactive means no such curve, though single readings can be large; an effect the other way counts as inactive or inconclusive.

Legend:
[1] = qHTS assay to identify small molecule antagonists of the sonic hedgehog signaling (Shh) pathway (AID 1259369; calls by dose curve; further: nearly all actives have a fitted effect of over 45% in size; further: potency means the concentration at half of the fitted maximal effect)
Method in brief: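 Inhibition of Shh signalling is measured as reduced Gli1-response-element firefly luciferase output in an NIH/3T3-derived stable reporter clone stimulated with conditioned medium for 24hr.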

[2] = target: Estrogen receptor beta (Homo sapiens) (UniProt Q92731); assay: qHTS assay to identify small molecule agonists of the estrogen receptor beta (ER-beta) signaling pathway (AID 1259377; active means well fitted activation curve with a large enough effect in the signal ratio in the repeat runs, not every such curve was filed as active; the % refers to the signal ratio)
Method in brief: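 In HEK293T cells bearing a UAS-beta-lactamase reporter under ER-beta control, DMSO-delivered compounds were incubated for 16 hr at 37C. Activity was detected as fluorescence 2 hours after LiveBLAzer B/G FRET substrate addition.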

[3] = target: Estrogen receptor beta (Homo sapiens) (UniProt Q92731); assay: qHTS assay to identify small molecule antagonists of the estrogen receptor beta (ER-beta) signaling pathway (AID 1259378; active means well fitted inhibition curve with a large enough effect in the signal ratio in the repeat runs, not every such curve was filed as active; the % refers to the signal ratio)
Method in brief: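 ER-beta-UAS-bla HEK293T cells in 2% charcoal-stripped FBS medium treated with compound plus 1nM final 17-beta-estradiol for 16 hr at 37C. Beta-lactamase reporter read by FRET substrate fluorescence after 2 hours at room temperature.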

[4] = qHTS assay to identify small molecule agonists of the androgen receptor (AR) signaling pathway in the presence of an antagonist - cell viability counter screen (AID 1259379);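 further: MDA-kb2 human breast cancer cells carrying an MMTV luciferase reporter; series mostly up to about 92 µM; nearly all actives have a fitted effect of over 25% in size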
Method in brief: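 Fluorescence from CellTiter-Fluor, added after 15 hr and read 1 hr later, gave cell viability. Cells were MDA-kb2 exposed to compounds (15 concentrations) in the presence of 3.0uM nilutamide at 37C, 0% CO2.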

[5] = qHTS assay to identify small molecule agonists of the estrogen receptor beta (ER-beta) signaling pathway - cell viability counter screen (AID 1259380); further: nearly all actives have a fitted effect of over 30% in size; further: potency means the concentration at half of the fitted maximal effect
Method in brief: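 Same-well viability counter screen. Cells: ER-beta-UAS-bla HEK293T, plated 6 hr before compound, in 2% charcoal-stripped FBS. Compound exposure 16 hr, 37C; viability by CellTiter-Glo luminescence after 30 min at room temperature.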

[6] = qHTS assay to identify small molecule antagonists of the estrogen receptor beta (ER-beta) signaling pathway - cell viability counter screen (AID 1259382); further: nearly all actives have a fitted effect of over 55% in size; further: potency means the concentration at half of the fitted maximal effect
Method in brief: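 Following a 6 hr plating period, HEK293T cells carrying a UAS-driven beta-lactamase reporter under ER-beta control received compounds and 1nM E2 (final). After 16 hr at 37C and 2 hr substrate loading, CellTiter-Glo luminescence indicated viability.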

[7] = target: Estrogen receptor (Homo sapiens) (UniProt P03372); assay: qHTS assay to identify small molecule agonists of the estrogen receptor alpha (ER-alpha) signaling pathway in the presence of an antagonist (AID 1259383; calls by dose curve; further: nearly all actives have a fitted effect of over 15% in size; further: potency means the concentration at half of the fitted maximal effect; on activation: top concentration of the series differs between compounds)
Method in brief: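 Cells are hormone-deprived for 5 days (charcoal-stripped FBS, no phenol red), plated for 24hr, spiked with 10.0nM ICI-182,780, then dosed at 15 concentrations. After 22hr at 37C, ONE-Glo luminescence reports ERE-luciferase activity.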

[8] = qHTS assay to identify small molecule agonists or antagonists of the thyroid stimulating hormone receptor (TSHR) signaling pathway - wild type cell line counter screen (AID 1259384; calls by dose curve)
Method in brief: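 Wild-type Hek293 cells, 800/well, 18 h at 37C, then compound with Ro20-1724 for 30 min RT. cAMP by HTRF (cAMP-d2/anti-cAMP cryptate), 1 h RT, fluorescence read. 15 concentrations, triplicates.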

[9] = target: Thyrotropin receptor (Homo sapiens) (UniProt P16473); assay: qHTS assay to identify small molecule antagonists of the thyroid stimulating hormone receptor (TSHR) signaling pathway (AID 1259385; calls by dose curve; further: nearly all actives have a fitted effect of over 20% in size)
Method in brief: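 TSHR-HEK293 cells (800/well) plated 18 h, then compounds with Ro20-1724 and TSH at 1.5 ng/mL final, 30 min at room temperature. cAMP quantified by HTRF (cAMP-d2/anti-cAMP-cryptate, 1 h); 15 concentrations in triplicate.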

[10] = qHTS assay to identify small molecule agonists of the estrogen receptor alpha (ER-alpha) signaling pathway in the presence of an antagonist - cell viability counter screen (AID 1259386);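 further: cells exposed to compounds for 22 h at 37 °C before the viability read; nearly all actives have a fitted effect of over 30% in size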; further: potency means the concentration at half of the fitted maximal effect
Method in brief: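 Cells are starved of estrogens for 5 days in charcoal-stripped serum, seeded for 24hr and co-treated with ICI-182,780 (10.0nM final) and test compounds. After 22hr at 37C, viability is read as CellTiter-Fluor fluorescence.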

[11] = target: Progesterone receptor (Homo sapiens) (UniProt P06401); assay: qHTS assay to identify small molecule agonists of the progesterone receptor (PR) signaling pathway (AID 1346784; calls by dose curve; further: nearly all actives have a fitted effect of over 30% in size)
Method in brief: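 Using charcoal-stripped serum (2%) to limit endogenous steroids, PR-UAS-bla HEK 293T cells received compounds for 16 hr at 37C after 6 hr plating; beta-lactamase FRET fluorescence was recorded following 2 hr substrate loading at room temperature.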

[12] = target: Progesterone receptor (Homo sapiens) (UniProt P06401); assay: qHTS assay to identify small molecule antagonists of the progesterone receptor (PR) signaling pathway (AID 1346795; active means well fitted inhibition curve with a large enough effect in the signal ratio in the repeat runs, not every such curve was filed as active; the % refers to the signal ratio; further: potency means the concentration at half of the fitted maximal effect)
Method in brief: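 Inhibition of R5020-induced (1 nM final) beta-lactamase reporter signal in PR-UAS-bla HEK293T cells was scored by FRET fluorescence after overnight (16 hr) compound treatment.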

[13] = qHTS assay to identify small molecule antagonists of the progesterone receptor (PR) signaling pathway - cell viability counter screen (AID 1346798); further: nearly all actives have a fitted effect of over 50% in size; further: potency means the concentration at half of the fitted maximal effect
Method in brief: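 ATP content as viability readout: CellTiter-Glo luminescence, 30 min room temperature, in PR-UAS-bla HEK293T cells after 16 hr compound/R5020 treatment at 37C and 5% CO2.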

[14] = qHTS assay to identify small molecule agonists of the progesterone receptor (PR) signaling pathway - cell viability counter screen (AID 1346799; calls by dose curve; further: nearly all actives have a fitted effect of over 45% in size; further: potency means the concentration at half of the fitted maximal effect)
Method in brief: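 Cytotoxicity in PR-bla HEK293T cells: 16 h compound, 37C; CellTiter-Glo added post-FRET read; luminescence after 30 min RT.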

[15] = qHTS assay to identify small molecule antagonists of the TGF-beta/Smad signaling pathway - cell viability counter screen (AID 1346824); further: nearly all actives have a fitted effect of over 50% in size
Method in brief: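 SBE-bla HEK 293T cells, incubated overnight, then compound plus 0.25 ng/mL TGF-beta1 (stock added) for 5 hr at 37 C. Viability was read in the same wells by CellTiter-Glo luminescence after 30 min at room temperature.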

[16] = qHTS assay to identify small molecule agonists of the TGF-beta/Smad signaling pathway - cell viability counter screen (AID 1346829); further: top concentration of the series differs between compounds; nearly all actives have a fitted effect of over 45% in size
Method in brief: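 Cytotoxicity counter screen: CellTiter-Glo luminescence (30 min, room temperature) measured in the SBE-bla HEK 293T reporter wells after 5 hr compound treatment at 37 C and the 2 hr substrate step.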

[17] = qHTS assay to identify small molecule agonists of the sonic hedgehog signaling (Shh) pathway (AID 1259368; calls by dose curve;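 further: NIH/3T3-derived 3T3Gli1-Luc cells carrying a stable Gli1-driven firefly luciferase reporter; series mostly up to about 92 µM; nearly all actives have a fitted effect of over 15% in size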)
Method in brief: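 Steps: seed 3T3 Gli1-Luc cells, incubate 4 hr at 37 C, pin-transfer compounds in DMSO alongside a positive control, incubate 24 hr, add luciferase detection reagent, wait 30 min at room temperature, read luminescence.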

[18] = qHTS assay to identify small molecule agonists of the TGF-beta/Smad signaling pathway (AID 1346859; active means well fitted activation curve with a large enough effect in the signal ratio in the repeat runs, not every such curve was filed as active; the % refers to the signal ratio; further: series mostly up to about 77 µM)
Method in brief: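 Stable Smad binding element-beta-lactamase HEK 293T cells; 5 hr compound exposure at 37 C under 5% CO2; 2 hr room-temperature substrate step; fluorescence excited at 405 nm, collected at 460 nm and 530 nm.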

[19] = target: Thyrotropin-releasing hormone receptor (Homo sapiens) (UniProt P34981); assay: qHTS assay to identify small molecule antagonists of the thyrotropin-releasing hormone receptor (TRHR) signaling pathway (AID 1346877; active means well fitted inhibition curve with a large enough effect in the repeat runs, not every such curve was filed as active; further: series mostly up to about 51 µM)
Method in brief: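 Cells (TRHR-HEK293) are plated and kept 18 h at 37 °C/5% CO2. A calcium-sensitive dye is added for 2 h, compound follows for 5 min at room temperature, and TRH is then given at 1 nM final.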

[20] = target: Androgen receptor (Homo sapiens) (UniProt P10275); assay: qHTS assay to identify small molecule agonists of the androgen receptor (AR) signaling pathway in the presence of an antagonist (AID 1259381; calls by dose curve; further: nearly all actives have a fitted effect of over 15% in size)
Method in brief: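 Cells are MDA-kb2 (human breast carcinoma, MMTV-luc, AR/GR responsive). Nilutamide is present at 3.0uM final throughout; compounds are added at 15 concentrations and incubated 16hr at 37C before ONE-Glo luminescence detection.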

Measured: Potency

Thyrotropin receptor (Homo sapiens), sequence (P16473 whole entry, looked up): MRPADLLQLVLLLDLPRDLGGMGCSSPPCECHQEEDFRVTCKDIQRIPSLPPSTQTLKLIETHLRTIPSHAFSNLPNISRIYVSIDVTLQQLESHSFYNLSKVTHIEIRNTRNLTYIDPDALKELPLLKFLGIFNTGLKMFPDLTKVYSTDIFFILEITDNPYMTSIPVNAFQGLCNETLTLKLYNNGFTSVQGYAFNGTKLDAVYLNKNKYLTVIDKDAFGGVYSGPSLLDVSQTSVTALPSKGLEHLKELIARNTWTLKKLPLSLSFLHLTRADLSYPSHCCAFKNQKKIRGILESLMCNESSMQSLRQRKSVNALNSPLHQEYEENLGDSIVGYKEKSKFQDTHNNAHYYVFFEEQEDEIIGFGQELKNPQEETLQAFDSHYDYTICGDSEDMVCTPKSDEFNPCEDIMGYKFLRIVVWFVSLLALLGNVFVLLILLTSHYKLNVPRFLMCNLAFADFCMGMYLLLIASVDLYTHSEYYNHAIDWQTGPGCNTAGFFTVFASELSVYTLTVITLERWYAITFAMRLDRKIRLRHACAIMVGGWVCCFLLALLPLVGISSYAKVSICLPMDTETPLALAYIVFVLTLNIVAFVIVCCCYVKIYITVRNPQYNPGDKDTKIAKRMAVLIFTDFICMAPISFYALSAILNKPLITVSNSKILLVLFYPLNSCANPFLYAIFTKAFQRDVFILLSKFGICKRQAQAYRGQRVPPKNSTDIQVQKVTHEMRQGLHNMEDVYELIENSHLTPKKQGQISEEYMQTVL
Estrogen receptor beta (Homo sapiens), sequence (Q92731 whole entry, looked up): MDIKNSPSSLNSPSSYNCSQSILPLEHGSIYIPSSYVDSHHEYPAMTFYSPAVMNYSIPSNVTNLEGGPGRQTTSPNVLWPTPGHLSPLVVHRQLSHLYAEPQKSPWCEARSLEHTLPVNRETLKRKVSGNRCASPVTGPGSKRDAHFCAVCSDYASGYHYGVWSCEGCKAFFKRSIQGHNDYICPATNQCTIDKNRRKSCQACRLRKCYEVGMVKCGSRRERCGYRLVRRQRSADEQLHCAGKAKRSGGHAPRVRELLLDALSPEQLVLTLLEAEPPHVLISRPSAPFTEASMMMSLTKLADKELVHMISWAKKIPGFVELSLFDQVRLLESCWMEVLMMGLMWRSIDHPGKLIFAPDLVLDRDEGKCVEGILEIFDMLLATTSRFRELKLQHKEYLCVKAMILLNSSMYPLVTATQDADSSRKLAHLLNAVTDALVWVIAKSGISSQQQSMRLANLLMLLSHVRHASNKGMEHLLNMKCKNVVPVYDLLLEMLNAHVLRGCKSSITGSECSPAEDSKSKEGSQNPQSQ
Progesterone receptor (Homo sapiens), sequence (P06401 whole entry, looked up): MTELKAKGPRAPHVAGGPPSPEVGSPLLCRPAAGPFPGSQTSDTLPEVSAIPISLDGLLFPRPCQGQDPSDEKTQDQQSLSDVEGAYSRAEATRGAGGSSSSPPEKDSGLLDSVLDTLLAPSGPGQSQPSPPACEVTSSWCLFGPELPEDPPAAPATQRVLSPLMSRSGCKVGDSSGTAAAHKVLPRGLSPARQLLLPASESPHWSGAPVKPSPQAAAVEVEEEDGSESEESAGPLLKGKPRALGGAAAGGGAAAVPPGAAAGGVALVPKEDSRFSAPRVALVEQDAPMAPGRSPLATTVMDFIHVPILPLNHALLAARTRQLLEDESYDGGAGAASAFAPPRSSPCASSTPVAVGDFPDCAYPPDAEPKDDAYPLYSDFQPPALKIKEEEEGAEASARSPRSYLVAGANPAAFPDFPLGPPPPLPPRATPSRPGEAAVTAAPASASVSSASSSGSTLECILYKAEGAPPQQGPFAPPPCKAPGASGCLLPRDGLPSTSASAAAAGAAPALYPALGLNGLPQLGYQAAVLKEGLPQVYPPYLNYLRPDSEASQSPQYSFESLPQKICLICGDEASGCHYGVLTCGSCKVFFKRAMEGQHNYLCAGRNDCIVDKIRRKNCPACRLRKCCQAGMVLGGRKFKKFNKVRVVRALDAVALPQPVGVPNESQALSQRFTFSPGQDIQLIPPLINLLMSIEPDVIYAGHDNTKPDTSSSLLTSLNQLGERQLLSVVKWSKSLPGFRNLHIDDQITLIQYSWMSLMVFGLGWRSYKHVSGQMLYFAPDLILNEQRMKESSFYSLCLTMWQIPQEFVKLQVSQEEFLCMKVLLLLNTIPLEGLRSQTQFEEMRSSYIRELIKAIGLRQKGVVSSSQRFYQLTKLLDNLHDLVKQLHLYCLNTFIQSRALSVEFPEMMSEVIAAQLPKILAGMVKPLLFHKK
Thyrotropin-releasing hormone receptor (Homo sapiens), sequence (P34981 whole entry, looked up): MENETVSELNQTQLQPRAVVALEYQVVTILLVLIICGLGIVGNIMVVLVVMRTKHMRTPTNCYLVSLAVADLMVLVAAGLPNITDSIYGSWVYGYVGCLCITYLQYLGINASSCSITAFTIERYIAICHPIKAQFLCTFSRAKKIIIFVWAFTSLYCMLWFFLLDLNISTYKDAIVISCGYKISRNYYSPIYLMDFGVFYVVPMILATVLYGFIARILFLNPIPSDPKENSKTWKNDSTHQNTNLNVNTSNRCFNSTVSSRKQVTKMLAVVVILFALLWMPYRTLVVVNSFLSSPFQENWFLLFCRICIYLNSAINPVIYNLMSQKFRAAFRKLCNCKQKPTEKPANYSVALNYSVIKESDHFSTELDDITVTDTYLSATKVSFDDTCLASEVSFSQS
Estrogen receptor (Homo sapiens), sequence (P03372 whole entry, looked up): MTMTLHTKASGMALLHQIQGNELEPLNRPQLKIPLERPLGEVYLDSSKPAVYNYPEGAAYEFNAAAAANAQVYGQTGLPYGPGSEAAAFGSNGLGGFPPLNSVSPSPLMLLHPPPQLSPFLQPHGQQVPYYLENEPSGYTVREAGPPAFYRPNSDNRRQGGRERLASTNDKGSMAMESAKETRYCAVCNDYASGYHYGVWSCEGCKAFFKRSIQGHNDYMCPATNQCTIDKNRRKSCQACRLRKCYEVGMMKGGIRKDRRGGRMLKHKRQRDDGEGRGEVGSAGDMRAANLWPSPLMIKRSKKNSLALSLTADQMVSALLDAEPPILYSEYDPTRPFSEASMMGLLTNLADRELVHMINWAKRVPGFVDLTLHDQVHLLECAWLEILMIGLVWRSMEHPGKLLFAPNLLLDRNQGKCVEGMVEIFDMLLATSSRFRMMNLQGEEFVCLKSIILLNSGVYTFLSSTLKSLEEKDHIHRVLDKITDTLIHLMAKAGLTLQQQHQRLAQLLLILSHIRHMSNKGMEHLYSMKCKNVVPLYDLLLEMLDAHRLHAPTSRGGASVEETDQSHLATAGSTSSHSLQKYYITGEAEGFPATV
Androgen receptor (Homo sapiens), sequence (P10275 whole entry, looked up): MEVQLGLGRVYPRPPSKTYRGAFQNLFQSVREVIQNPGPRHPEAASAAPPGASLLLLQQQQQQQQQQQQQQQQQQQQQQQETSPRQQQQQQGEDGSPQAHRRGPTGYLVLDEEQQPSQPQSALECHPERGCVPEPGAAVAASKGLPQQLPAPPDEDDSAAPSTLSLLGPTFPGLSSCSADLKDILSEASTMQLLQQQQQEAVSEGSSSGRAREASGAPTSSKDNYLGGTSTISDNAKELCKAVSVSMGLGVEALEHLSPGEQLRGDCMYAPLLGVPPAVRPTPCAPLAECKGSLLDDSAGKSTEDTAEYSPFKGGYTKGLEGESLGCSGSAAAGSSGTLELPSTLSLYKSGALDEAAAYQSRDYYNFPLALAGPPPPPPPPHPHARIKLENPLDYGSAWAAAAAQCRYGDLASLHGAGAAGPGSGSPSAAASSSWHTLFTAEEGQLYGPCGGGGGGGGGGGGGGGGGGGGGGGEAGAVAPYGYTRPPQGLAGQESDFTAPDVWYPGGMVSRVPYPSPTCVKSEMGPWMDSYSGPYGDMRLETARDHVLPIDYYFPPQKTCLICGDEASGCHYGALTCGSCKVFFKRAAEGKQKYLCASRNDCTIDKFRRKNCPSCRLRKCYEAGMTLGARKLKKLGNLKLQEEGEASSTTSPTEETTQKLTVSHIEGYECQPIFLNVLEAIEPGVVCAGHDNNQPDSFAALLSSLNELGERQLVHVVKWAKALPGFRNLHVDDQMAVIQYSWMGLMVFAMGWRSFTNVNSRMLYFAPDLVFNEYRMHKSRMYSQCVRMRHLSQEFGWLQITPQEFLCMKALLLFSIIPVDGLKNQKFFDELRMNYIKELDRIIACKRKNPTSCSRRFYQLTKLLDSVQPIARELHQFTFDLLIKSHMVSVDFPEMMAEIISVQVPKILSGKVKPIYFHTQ

CCCCCCCCCCCO
not listed: [17] | [18] | [19] | [20]
inactive: all other assays above

CCCCC/C=C/C=C/C=O
inactive and 34.4 µM (active): [1]
not listed: [4] | [5] | [7] | [11] | [13] | [20]
inactive: all other assays above

O=C(c1ccc(OCCN2CCCCC2)cc1)c1c(-c2ccc(O)cc2)sc2cc(O)ccc12
inactive: [17] | [15] | [16]
active: [1] 4.86 µM and 2.73 µM and 8.41 µM | [5] 54.5 µM and 34.4 µM and 23.7 µM | [6] 54.5 µM and 26.6 µM | [10] 54.5 µM and 30.6 µM | [12] 30.6 µM and 29.8 µM | [13] 61.2 µM and 61.1 µM and 26.6 µM | [14] 48.6 µM and 68.6 µM and 29.8 µM

C[Si](C)(C)O[Si](C)(C)C
not listed: [7] | [13] | [17] | [20]
inactive: all other assays above

CCC(C)CO (centres undefined)
not listed: [2] | [3] | [12] | [13] | [17] | [18] | [19] | [20]
inactive: all other assays above

OC1CCCCCCCCCCC1
not listed: [2] | [3] | [4] | [17] | [20]
inactive: all other assays above

COc1cc([C@@H]2c3cc4c(cc3[C@H](O)[C@H]3COC(=O)[C@H]23)OCO4)cc(OC)c1OC
active: [1] 5.4 nM and 16.8 nM
not listed: [4] | [7] | [12] | [13] | [14] | [17]
inactive: all other assays above

COC(=O)CCC(=O)OC
not listed: [2] | [3] | [4] | [12] | [13] | [17] | [18] | [20]
inactive: all other assays above

O=CCCCC=O
not listed: [2] | [3] | [8] | [9] | [17] | [20]
inactive: all other assays above

NNc1ccc(C(=O)O)cc1
not listed: [7] | [11] | [12] | [17] | [20]
inactive: all other assays above

O=C(/C=C/C=C/c1ccc2c(c1)OCO2)N1CCCCC1
inactive: [1] | [2] | [4] | [6] | [8] | [9] | [11] | [15] | [16] | [19]
inactive and 2.17 µM (active): [7]

NC=O
not listed: [4] | [7] | [8] | [9] | [13] | [17] | [19] | [20]
inactive: all other assays above

OC(CCl)CCl
not listed: [4] | [13] | [17] | [18] | [19] | [20]
inactive: all other assays above

CC(C)Oc1ccc2c(=O)c(-c3ccccc3)coc2c1
inactive: [1] | [6] | [8] | [9] | [10] | [11] | [12] | [15] | [16]
